# Most compounds without a hit are left out; they make up all but 2.3% or so of the library.
# Pol kappa inh-1 – blocks human DNA polymerase kappa activity | AID 588579 | actives 0.53% (n = 400,000) | Potency, µM (series often up to 107 µM), inactives show top-dose activity, negative = inhibition, actives largely listed as inhibitors | Q9UBT6 | purified Pol kappa, fluorescent DNA synthesis assay, 10 min; further: potency means the concentration at half of the fitted maximal effect; on the % scale 0 is the no-effect control and ±100 the full control effect
#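 Readout: fluorescence, taken kinetically at 0 and 10 min. Conditions: 10 nM Pol kappa, 15 min RT compound preincubation, 50 nM substrate final. Controls: enzyme-free buffer wells.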
# WRN inhibitor – blocks human WRN helicase | Q14191 | WRN helicase unwinding, fluorescent forked duplex, kinetic | Potency, µM (series often up to 114 µM), for the others: at the top dose activity change, negative = inhibition, hits mostly inhibitors | actives 0.46% (n = 360,000); further: potency means the concentration at half of the fitted maximal effect; on the % scale 0 is the no-effect control and ±100 the full control effect; nearly all actives have a fitted effect of over 55% in size
# Target sequence (Q14191 whole entry, looked up): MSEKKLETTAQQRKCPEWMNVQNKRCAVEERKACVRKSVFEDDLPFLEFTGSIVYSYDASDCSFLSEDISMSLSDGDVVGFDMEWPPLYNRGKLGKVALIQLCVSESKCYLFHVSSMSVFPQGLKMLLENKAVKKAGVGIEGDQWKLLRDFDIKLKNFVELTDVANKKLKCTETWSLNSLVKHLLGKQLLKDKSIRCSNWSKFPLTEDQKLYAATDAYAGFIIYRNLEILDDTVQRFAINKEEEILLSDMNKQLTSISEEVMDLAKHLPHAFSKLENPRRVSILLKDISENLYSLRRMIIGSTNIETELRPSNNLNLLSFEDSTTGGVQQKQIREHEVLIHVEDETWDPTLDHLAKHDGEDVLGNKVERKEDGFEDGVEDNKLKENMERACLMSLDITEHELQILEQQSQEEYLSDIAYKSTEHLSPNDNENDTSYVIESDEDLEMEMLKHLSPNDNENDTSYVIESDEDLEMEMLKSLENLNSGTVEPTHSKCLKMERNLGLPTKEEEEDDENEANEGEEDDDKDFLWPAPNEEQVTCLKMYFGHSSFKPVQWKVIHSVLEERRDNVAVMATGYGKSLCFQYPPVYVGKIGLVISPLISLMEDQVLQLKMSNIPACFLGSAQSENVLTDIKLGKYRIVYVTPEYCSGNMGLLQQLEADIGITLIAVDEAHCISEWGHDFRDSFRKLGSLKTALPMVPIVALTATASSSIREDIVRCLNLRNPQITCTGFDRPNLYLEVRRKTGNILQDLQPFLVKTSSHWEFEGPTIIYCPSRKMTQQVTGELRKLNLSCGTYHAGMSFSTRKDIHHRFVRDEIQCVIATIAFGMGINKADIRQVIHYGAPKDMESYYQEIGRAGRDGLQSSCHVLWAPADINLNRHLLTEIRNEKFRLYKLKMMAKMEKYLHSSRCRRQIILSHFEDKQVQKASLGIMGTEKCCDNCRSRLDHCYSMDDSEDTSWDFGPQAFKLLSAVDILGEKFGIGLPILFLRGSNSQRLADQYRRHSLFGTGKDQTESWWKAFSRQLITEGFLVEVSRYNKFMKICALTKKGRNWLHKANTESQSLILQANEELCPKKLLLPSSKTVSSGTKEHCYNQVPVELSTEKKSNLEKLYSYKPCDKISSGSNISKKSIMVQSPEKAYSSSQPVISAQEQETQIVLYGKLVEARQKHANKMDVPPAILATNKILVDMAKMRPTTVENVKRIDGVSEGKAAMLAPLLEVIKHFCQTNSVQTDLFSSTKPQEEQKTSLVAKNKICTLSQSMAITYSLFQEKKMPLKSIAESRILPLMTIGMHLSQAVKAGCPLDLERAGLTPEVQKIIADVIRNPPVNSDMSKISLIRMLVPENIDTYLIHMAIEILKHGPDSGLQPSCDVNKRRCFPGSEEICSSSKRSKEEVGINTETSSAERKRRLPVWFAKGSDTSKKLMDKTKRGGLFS
#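 WRN at 20 nM final preincubated with compound 15 min at room temperature; reaction started with 100 nM fluorophore/quencher forked duplex oligonucleotide and 2 mM ATP final. Unwinding followed kinetically by red fluorescence (ex 525, em 598 nm).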
# Pol beta inh – blocks human DNA polymerase beta activity; AID 485314; Potency, µM (highest dose often 114 µM), for inactives: at the highest dose activity change, negative = inhibition, most hits filed as inhibitors; Pol beta primer extension/strand displacement, fluorescence kinetic; actives 1.3% (n = 340,000); further: potency means the concentration at half of the fitted maximal effect; on the % scale 0 is the no-effect control and ±100 the full control effect
#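 Homogeneous kinetic assay of primer extension and strand displacement by 10 nM Pol beta, preincubated 15 min at room temperature with compound before 50 nM substrate (final) was added. Read at 0 and 10 min; four-parameter Hill fit.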
# POLI inh – inhibitors of human DNA polymerase iota; actives 1% (n = 390,000); Pol iota fluorescent replication assay, 10 min; Potency, µM (titrated, usually from 115 µM), for the others: top-dose activity, negative = inhibition, actives largely listed as inhibitors; Q9UNA4; further: potency means the concentration at half of the fitted maximal effect
#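 Pol iota at 10 nM preincubated 15 min with compounds at room temperature; reaction started with fluorescent substrate, 50 nM final. Fluorescence read kinetically at 0 and 10 min; buffer-only wells as negative control.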
# Pol eta inh-1 – DNA polymerase eta (human) inhibition; Q9Y253; AID 588591; recombinant Pol eta, fluorescent DNA replication assay; Potency, µM (top dose mostly 114 µM), without a hit: top-dose activity change, negative = inhibition, usual class: inhibitors; actives 1.2% (n = 390,000); further: potency means the concentration at half of the fitted maximal effect; on the % scale 0 is the no-effect control and ±100 the full control effect
#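 Pol eta (10 nM) was preincubated with compounds for 15 min at room temperature, after which fluorescent replication substrate (50 nM final) was added to start the reaction. Fluorescence was read kinetically at 0 and 10 min.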
# BAZ2B inh – confirmation of human BAZ2B bromodomain inhibitors; shares compounds with Pol kappa inh-1; AlphaScreen BAZ2B / biotin-H3K14Ac peptide displacement; Potency, µM, usual class: inhibitors; actives 100% (n = 25); calls by dose curve
# AlphaScreen ctr – AlphaScreen signal interference, BAZ2B hit counter-screen; shares compounds with Pol kappa inh-1; AlphaScreen biotin-His6 peptide bead counterscreen, signal decrease; Potency, µM (highest dose often 57.1 µM), inactives show at the top dose activity change, negative = inhibition, hits mostly inhibitors; 25 tested, under 10 active;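 active means clear concentration-dependent signal drop in the bead assay lacking the target, so a primary-screen artifact; inconclusive means weak, partial or single-dose response; inactive means no response, so a real primary hit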
# TbPGK inh – blocks T. brucei phosphoglycerate kinase. actives 79% (n = 500). AID 686980. shares compounds with Pol kappa inh-1. TbPGK coupled GAPDH assay, Kinase-Glo luminescence. Potency, µM (titrated, usually from 57.5 µM), for the others: at the highest dose activity change, negative = inhibition, most hits filed as inhibitors; further: potency means the concentration at half of the fitted maximal effect; on the % scale 0 is the no-effect control and ±100 the full control effect; nearly all actives have a fitted effect of over 65% in size
# POLI cherry-pick – Inhibitors of human DNA polymerase iota, confirmation; shares compounds with Pol kappa inh-1; Pol iota primer extension, TAMRA/BHQ fluorescence; Potency, µM, usual class: inhibitors; actives 77% (n = 1,500); further: potency means the concentration at half of the fitted maximal effect
# Pol kappa inh-2 – confirmation of human DNA polymerase kappa inhibitors; shares compounds with Pol eta inh-1; purified Pol-kappa, fluorescent strand-displacement substrate; Potency, µM, most hits filed as inhibitors; actives 76% (n = 920); AID 720501; further: potency means the concentration at half of the fitted maximal effect
# Pol eta inh-2 – Pol eta (human) inhibition, cherry-pick confirmation; shares compounds with Pol eta inh-1; Pol eta primer extension, TAMRA/BHQ fluorescence, 10 min; Potency, µM, most hits filed as inhibitors; actives 64% (n = 2,600); AID 720502; further: potency means the concentration at half of the fitted maximal effect
# The depositor's hits bear a star; ? = inconclusive; / = not tested or not shown; [ ] = another dose, or the depositor's remark. Unless noted, the call rests on the fitted dose curve; in most records, active means well fitted curve in the direction sought with a large enough effect; inconclusive means small, poorly fitted or top-dose-only effect, or another doubt; inactive means no such curve, though single readings can be large; an effect the other way counts as inactive or inconclusive.
SMILES,Pol kappa inh-1,WRN inhibitor,Pol beta inh,POLI inh,Pol eta inh-1,others
CC[n+]1c(/C=C/C=C/c2ccc(N(C)C)cc2)sc2ccccc21,-32%,56µM*,-1%,76%,?,TbPGK inh=?
c1ccc2sc(C3(NCC4CC4)CCCCC3)cc2c1,4%[19.4 µM],/,/,/,/,
N#CC(C#N)=Cc1ccc(O)cc1,-14%[60.1 µM],/,/,/,/,
CC(C)=CCCC1(C)C=Cc2c(O)c3c(c(CC=C(C)C)c2O1)OC12C(=CC4CC1C(C)(C)OC2(C/C=C(/C)C(=O)O)C4O)C3=O (stereo unspecified),25µM*,/,/,/,/,
CC(C)CS(=O)(=O)C1=NN2C(=N)/C(=C\c3ccc(OC(=O)c4ccco4)cc3)C(=O)N=C2S1,?,?,45µM*,14µM*,20µM*,POLI cherry-pick=75*;Pol eta inh-2=24*
COC12C(COC(N)=O)C3=C(C(=O)C(C)=C(N)C3=O)N1CC1C2N1C (stereo unspecified),-35%,-13%,-19%,?,50µM*,POLI cherry-pick=38*
O=c1nc(/C=C/c2ccc(Cl)cc2Cl)cc(C(F)(F)F)[nH]1,-5%,50µM*,-8%,?,32µM*,Pol eta inh-2=?
c1ccc(N2CCCC3(CCNCC3)C2)nc1,2%[60.1 µM],/,/,/,/,
O=C(Nc1cc(C(F)(F)F)cc(C(F)(F)F)c1)c1cccn(Cc2ccccc2Cl)c1=O,-8%[60.1 µM],/,-14%,8%,-14%,
COc1ccc(C(=O)Nc2ccccc2C(=O)NC(C(=O)NCc2ccco2)C(C)C)cc1 (stereo unspecified),-5%,-8%,8%,-17%,8.9µM*,
CC(=O)CC(c1ccccc1)c1c(O)c2cc(O)ccc2oc1=O (stereo unspecified),-12%[60.1 µM],/,/,/,/,
O=C1NC(=S)NC(=O)C1=Cc1cccn1-c1ccc(O)cc1,18µM*,45µM*,25µM*,2.2µM*,3.5µM*,TbPGK inh=16µM*;POLI cherry-pick=7.5*;Pol eta inh-2=6*
CCCNC(=O)c1ccc2c(=O)n3c(-c4ccc(C)cc4)csc3nc2c1,-14%,5%,-5%,?,4%,BAZ2B inh=4.5*;AlphaScreen ctr=13µM*
O=c1[nH]c(O)c(C=Nc2ccc(Cl)cc2Cl)c(=O)[nH]1,-1%,-1%,?,45%,-13%,
COc1cc2c(cc1OC)-c1c3c(cc4c1[C@@H](C2)N(C)CC4)OCO3,-42%,?,?,2.8µM*,-11%,
CCC1(C)OC(c2ccccc2)=C/C(=C/C=C2C(=O)NC(=O)NC2=O)O1 (stereo unspecified),-26%,?,?,28µM*,-18%,
O=C(NN=Cc1ccc(N(CCCl)CCCl)cc1)c1cc(=O)[nH]c(=O)[nH]1,6%,-3%,/,?,-16%,
COc1cc(/C=C2/C(=O)NC(=O)N(c3ccccc3)C2=O)ccc1O,3%,?,2%,17%,10%,
CCOC(=O)c1c(C)[nH]c(C)c1S(=O)(=O)N1CCC(C(=O)N2CCN(c3cccc(Cl)c3)CC2)CC1,-5%[60.1 µM],/,31%,32%,-15%,
O=C(O)c1cccc2c1NC(C(=O)O)C1CC(Sc3ccccc3[N+](=O)[O-])C(Cl)C21 (stereo unspecified),8.9µM*,32µM*,2.8µM*,4µM*,3.2µM*,TbPGK inh=13µM*
CC(=O)Nc1c2sscc-2n(C)c1=O,-8%[60.1 µM],/,/,/,/,
Oc1ccccc1/C=N/NP(=S)(c1ccccc1)c1ccccc1,-7%,-11%,11%,85%,-22%,
CCn1nc(/C=C/c2ccccc2)nc2c(=O)n(C)c(=O)nc1-2,1%,-1%[11.6 µM],-11%,-92%,0.79µM*,TbPGK inh=0.52µM*;POLI cherry-pick=0.75*;Pol eta inh-2=0.76*
O=C(Oc1ccc(N2C(=O)C3C4CCC(C4)C3C2=O)cc1)c1ccco1 (stereo unspecified),-2%,-1%,3%,22%,-2%,
CC[n+]1c(-c2ccccc2)c2cc(N)ccc2c2ccc(N)cc21,20µM*,3µM*,/,40µM*,4.5µM*,POLI cherry-pick=15*;Pol kappa inh-2=9.5*;Pol eta inh-2=?
O=C(Cc1cc(=O)oc2cc(O)ccc12)NN=Cc1ccc(N(CCCl)CCCl)cc1,?,?,/,?,16µM*,POLI cherry-pick=?;Pol eta inh-2=?
O=C1NC(=O)N(c2ccc3c(c2)OCO3)C(=O)/C1=C/c1ccc(N2CCCCC2)o1,-8%,-5%,21%,?,-17%,
O=C1NC(=O)N(Cc2ccccc2)C(=O)/C1=C/c1cnn(-c2ccccc2)c1,/,/,-24%,/,/,
CCOc1ccc(N2C(=O)NC(=O)/C(=C\c3cc(OC)c(OC)cc3[N+](=O)[O-])C2=O)cc1,-18%,?,16%,?,-5%,
Cc1cc(/C=C2\C(=O)NC(=O)N(c3ccc(Cl)cc3)C2=O)c(C)n1-c1cccc(C(=O)O)c1,-96%,?,?,18µM*,20µM*,POLI cherry-pick=60*;Pol kappa inh-2=17*;Pol eta inh-2=6.7*
